The whole screen tested about 240,000 compounds, of which about 15 (0.006%) were called active. The call rests on the fitted dose curve; in most records, active means well fitted inhibition curve with a large enough effect; inconclusive means small, poorly fitted or top-dose-only effect, or effect the other way, or another doubt; inactive means no such curve, though single readings can be large or run the other way. Only a sample is shown.

The assay deals with Lysosomal alpha-glucosidase (Homo sapiens) (UniProt P10253). The assay is described as follows: qHTS Assay for Inhibitors and Activators of Human alpha-Glucosidase From Spleen Homogenate. To be noted: 4-MU-alpha-glucoside fluorescence; series mostly up to 79.9 µM. From the text: NIH Chemical Genomics Center [NCGC] NIH Molecular Libraries Probe Production Centers Network [MLPCN] MLPCN Grant: R03 MH084841-01 Assay Submitter (PI): Wei Zheng NCGC Assay Overview: Alpha-glucosidase is responsible for the hydrolysis of terminal, non-reducing 1,4-linked alpha-D-glucose residues, which releases alpha-D-glucose. It is a lysosomal hydrolase that is required for the degradation of a small percentage (1-3%) of cellular glycogen in humans. Deficiency of this enzyme results in glycogen-storage disease type II (GSDII), also referred to as Pompe disease, an autosomal recessive disorder. Structurally normal glycogen is accumulated in the lysosomes and cytoplasm in affected patients, primarily in muscle tissues. Excessive glycogen storage within lysosomes may interrupt normal functioning of other organelles and leads to cellular injury. In turn, this leads to enlargement and dysfunction of the entire organ involved (eg: cardiomyopathy and muscle weakness). It has been reported that the improper folding and trafficking of alpha-glucosidase resulting from genetic mutations may account for a significant number of Pompe patients. […] We optimized this alpha-glucosidase assay in 1536-well plate format for identification of novel small molecule inhibitors or activators with structures other than the sugar analogs in order to develop new pharmacological chaperones. In particular, this assay is directed towards discovering compounds active in a more natural setting, tissue homogenate, that may have been missed by screens of the purified enzyme under more stringent conditions.
NCGC Assay Protocol Summary: This is a fluorogenic enzyme assay with 4-methylumbelliferyl-alpha-D-glucopyranoside as the substrate and human spleen homogenate containing alpha-glucosidase as the enzyme preparation. Upon hydrolysis of this fluorogenic substrate, the resulting product, 4-methylumbelliferone (which excites at 365 nm and emits at 440 nm) can be detected by a fluorescence plate reader. Data were normalized to the controls for basal activity (without enzyme) and 100% activity (with enzyme). The AC50 values were determined from concentration-response data modeled with the standard Hill equation. Assay buffer: 50 mM citric acid (titrated with potassium phosphate to pH 5.0), 0.01% Tween-20 (pH 5.0 is an optimal condition for this enzyme assay) 1536-well assay protocol for the alpha-glucosidase from human spleen homogenate: (1) Add 2 ul/well spleen homogenate (1 ug) (2) Add 23 nL compounds in DMSO solution. The final titration was 0.5 nM to 58 uM. (3) Add 2 ul of substrate (1 mM final) (4) Incubate at 37 C for 40 min (5) Add 2 ul stop solution (1M NaOH and 1M Glycine mixture, pH 10) (6) Detect the assay plate in a ViewLux plate reader (PerkinElmer) with Ex=365 nm and Em=440nm. Keywords: Alpha-glucosidase, Pompe Disease, pharmacological chaperone, chaperone therapy, high throughput screening, alpha-glucosidase inhibitor, MLSMR, MLSCN, NIH Roadmap, qHTS and NCGC
(In general: In qHTS, concentration-response curves come from the screen itself.)
Take `O=c1cc(-c2ccc(O)cc2)oc2c([C@@H]3O[C@H](CO)[C@@H](O)[C@H](O)[C@H]3O)c(O)cc(O)c12`: the call was inactive.

`Cc1sc2ncnc(Sc3nc4ccccc4s3)c2c1C`: the compound was classed as inactive. Next, `COc1ccc(C(CC(=O)c2ccccc2)S(=O)(=O)c2ccccc2)cc1` (centres undefined): “inactive”; `O=C1NNC(c2ccccc2)=N/C1=C\c1ccc(Cl)cc1`: “inactive”. Consider `CC(O)[C@@H](N)C(=O)O` (some centres undefined), for which the compound was classed as inactive. `OCCC(O)CO` (centres undefined): the compound was classed as inactive. Next, `Cc1ccc(-c2cn(S(=O)(=O)c3cccc([N+](=O)[O-])c3)nc2N)cc1`: “inactive”; `ONC(=Nc1ccccc1)c1ccccc1Cl`: “inactive”; `Cc1c(Br)ccc(NC(=O)COc2ccccc2C(N)=O)c1C`: “inactive”. For the compound `O=C(NCCc1ccccc1)C1CCN(S(=O)(=O)c2ccc(Br)s2)CC1`, the compound was classed as inactive. On to `C=CCn1c(SCC(=O)c2c(N)n(C)c(=O)n(C)c2=O)nc2sc(CC)cc2c1=O`, for which the outcome was inactive. Take `C=CCOC(=O)C(=C)C`: the compound was called inactive. For `Cc1ccc(SCC(CC(C)C)N2CCN(CCc3ccccc3)CCC2=O)cc1` (centres undefined), the call was inactive. The entry for `Cc1nc(=O)c(-c2ccccc2)c(C)n1-c1ccc(Br)cc1` is “inactive”. The entry for `Cc1cc(OCCCC(=O)NCCN2C(=O)S/C(=C\c3cccnc3)C2=O)ccc1Cl` is “inactive”; for `Fc1ccc(Cl)cc1-c1nc(Nc2ccncc2)c2nccnc2n1` it is “inactive”.

`CCOC(=O)c1sc(C)c2c1NC(C)(c1cccc3ccccc13)NC2=O` (centres undefined): the result was inactive.

As for `COc1ccc2c(c1)c(=O)c(C(=O)c1ccc(Cl)cc1)cn2CC(=O)Nc1ccc(F)cc1`, the compound was classed as inactive. Next, `CCOCCOC(=O)C(C)Oc1ccc(Oc2ncc(C(F)(F)F)cc2Cl)cc1` (centres undefined): “inactive”; `S=c1ccc2ccccc2[nH]1`: “inactive”; `C=CCC(C(=O)c1ccccc1)[N+](C)(C)CC=C` (centres undefined): “inactive”. Regarding `O=c1[nH]oc(O)c1-c1ncc(C(F)(F)F)cc1Cl`, the compound was called inactive. The entry for `Cc1cc2ccccn2c1C(=O)c1cccc(S(=O)(=O)N2CCOCC2)c1` is “inactive”; for `CC(=O)NNC(=O)c1csc(Cc2c(Cl)sc3ccc(Cl)cc23)n1` it is “inactive”. Next, `CCCCc1nn(-c2ccccc2C(F)(F)F)c(=O)n1Cc1ccc(-c2ccccc2S(=O)(=O)NC(=O)c2sccc2C)cc1`: “inactive”. With `COC(=O)c1sc(-c2ccc(C(C)(C)C)cc2)cc1NC(=O)/C=C/C(=O)O`, the compound was called inactive. The entry for `CNC(=O)[C@]1(C(F)(F)F)C[C@H](CCc2ccccc2)CCCO1` is “inactive”; for `C[C@@H]1O[C@@H](OC[C@H]2O[C@@H](Oc3cc(O)c4c(c3)O[C@H](c3ccc(O)c(O)c3)CC4=O)[C@H](O)[C@@H](O)[C@@H]2O)[C@H](O)[C@H](O)[C@H]1O` it is “inactive”; for `O=C1C[C@@H](c2ccc3ccccc3c2)N1S(=O)(=O)c1ccccc1[N+](=O)[O-]` it is “inactive”.

Source of the values: PubChem BioAssay AID2112 (National Center for Advancing Translational Sciences (NCATS), 2009).
